Here are results for five compounds from PubChem BioAssay.

Active and inactive are the calls of the source.

Assay [1] can be described thus: small molecules captured by biotinylated probe aFSTL3 – biochemical, small-molecule microarray, fluorescence 635/667, stem cell growth factor project, primary screen (AID 1064).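 Also: measures binding of the biotinylated anti-FSTL3 antibody to printed compounds.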 The settings on record: higher = more signal.
Assay [2] in a line: binders from COS7 lysate, DM2A8 probe, primary screen, torsin A project, cell lysate, small-molecule microarray, fluorescence 635/667 (AID 1065). The settings on record: higher = more signal, COS7 lysate expressing mutant human TOR1A.
Assay [3] in a line: small molecules captured by biotinylated probe aFGF2 – biochemical, small-molecule microarray, fluorescence 635/667, stem cell growth factor project, primary screen (AID 1067).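 Also: measures binding of biotinylated aFGF2 protein to printed compounds on slides; z-score merges feature fluorescence and signal-to-noise across triplicate slides.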 The settings on record: higher = more signal.
Assay [4] is described as follows: small molecules captured by biotinylated probe aFGF10 – biochemical, small-molecule microarray, fluorescence 635/667, stem cell growth factor project, primary screen (AID 1071).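 Also: score merges 667 nm spot intensity and signal to noise from triplicate slides.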 The settings on record: higher = more signal.
Assay [5] has as its target Neurogenic locus notch homolog protein 2 (Homo sapiens) (UniProt Q04721). Put plainly: small molecules binding Notch2 protein – biochemical, small-molecule microarray, 635 nm fluorescence, stem cell growth factors, primary screen (AID 1073). The settings on record: higher = more signal.
Assay [6] deals with Pro-neuregulin-1, membrane-bound isoform (Homo sapiens) (UniProt Q02297). The assay is described as follows: small molecules binding neuregulin-1 protein – biochemical, small-molecule microarray, fluorescence 635/667, psychiatric disease protein project, primary screen (AID 1075).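 Also: score combines 667 nm spot fluorescence with signal to noise.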 The settings on record: NRG1 binding, 635 nm fluorescence, higher = more signal.
Pro-neuregulin-1, membrane-bound isoform (Homo sapiens), sequence (Q02297 whole entry, looked up, the tested form may be a part, canonical isoform): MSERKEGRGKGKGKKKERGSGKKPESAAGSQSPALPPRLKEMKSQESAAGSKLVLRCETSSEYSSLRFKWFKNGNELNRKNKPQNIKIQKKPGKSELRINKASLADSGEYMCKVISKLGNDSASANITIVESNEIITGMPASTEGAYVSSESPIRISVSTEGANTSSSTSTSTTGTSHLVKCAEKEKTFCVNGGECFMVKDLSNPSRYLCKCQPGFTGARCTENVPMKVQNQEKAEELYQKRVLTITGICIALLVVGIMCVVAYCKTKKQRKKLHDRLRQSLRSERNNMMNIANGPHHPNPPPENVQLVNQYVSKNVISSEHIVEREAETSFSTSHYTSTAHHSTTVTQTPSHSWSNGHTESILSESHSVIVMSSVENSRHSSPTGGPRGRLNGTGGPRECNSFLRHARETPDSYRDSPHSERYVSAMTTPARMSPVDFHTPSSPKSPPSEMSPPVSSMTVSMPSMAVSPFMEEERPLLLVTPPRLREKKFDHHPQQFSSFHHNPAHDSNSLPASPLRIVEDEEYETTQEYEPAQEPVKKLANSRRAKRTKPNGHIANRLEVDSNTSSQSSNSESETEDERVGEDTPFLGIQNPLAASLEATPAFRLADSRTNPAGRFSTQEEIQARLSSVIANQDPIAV
Assay [7] has as its system Neuregulin-1 EGF-like domain. The assay is described as follows: small molecules binding NRG1 EGF domain – biochemical, small-molecule microarray, 635 nm fluorescence, primary screen (AID 1081).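 Also: binding of the protein to compounds printed on small-molecule microarray slides.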 The settings on record: higher = more signal.
The nature of assay [8]: FRG1 expression reporter modulators in myotubes – cell-based, C2C12 myotubes, firefly/Renilla luciferase, luminescence, FRG1 inhibition for FSHD, primary screen (AID 1084). The settings on record: FRG1 promoter luciferase, higher = more signal, called active from +8 up or from −8 down.
The nature of assay [9]: small molecules captured by biotinylated probe aFST – biochemical, small-molecule microarray, fluorescence 635/667, stem cell growth factor project, primary screen (AID 1086).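 Also: score merges 667 nm fluorescence with signal-to-noise of each printed compound spot.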 The settings on record: higher = more signal.
Assay [10] in a line: binders of probe aHhip on microarray, primary screen, stem cell growth factor project, biochemical, small-molecule microarray, fluorescence 635/667 (AID 1087).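 Also: score merges spot fluorescence at 667nm with spot signal to noise ratio.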 The settings on record: higher = more signal.
Assay [11] relates to PRMT1 (protein arginine N-methyltransferase 1). The assay is described as follows: small molecules binding arginine methyltransferase PRMT1 – biochemical, small-molecule microarray, 635 nm fluorescence, primary screen (AID 1088).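 Also: binding of Prmt1 protein to compounds spotted on small-molecule microarray slides.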 The settings on record: higher = more signal.
Assay [12] is described as follows: growth effects on S. cerevisiae YJM789 – YJM789 clinical isolate, OD600, 24 h, basal, primary screen (AID 1089).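 Also: growth of clinical yeast isolate S. cerevisiae YJM 789 seeded 1000 cells per well; test concentration not given here.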 The settings on record: higher = more signal, called active from +8 up or from −8 down.
Assay [13] is described as follows: S. pombe growth modifiers, basal conditions – strain 972, OD600, 24 h, no modulator, primary screen (AID 1090).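 Also: basal condition with compound alone and no growth modifier present; test concentration not given here.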 The settings on record: S. pombe 972 growth, higher = more signal, called active from +8 up or from −8 down.
Assay [14] can be described thus: budding yeast growth modifiers under rapamycin – strain BY4716, OD600, 96 h, primary screen (AID 1091). Also: test concentration not given here. The settings on record: S. cerevisiae BY4716 + rapamycin, higher = more signal, called active from +8 up or from −8 down.
The target in assay [15] is Torsin-1A-interacting protein 2 (Homo sapiens) (UniProt Q8NFQ8). The assay is described as follows: small molecules binding lysate-expressed LULL1 – cell lysate, human LULL1 lysate, 635/667 nm fluorescence, primary screen (AID 1092).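 Also: probe is lysate of COS7 cells overexpressing human LULL1; score merges per-feature 667 nm fluorescence with signal-to-noise.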 The settings on record: small-molecule microarray, hLULL1 lysate binding, 635 nm fluorescence; higher = more signal.
Torsin-1A-interacting protein 2 (Homo sapiens), sequence (Q8NFQ8 whole entry, looked up): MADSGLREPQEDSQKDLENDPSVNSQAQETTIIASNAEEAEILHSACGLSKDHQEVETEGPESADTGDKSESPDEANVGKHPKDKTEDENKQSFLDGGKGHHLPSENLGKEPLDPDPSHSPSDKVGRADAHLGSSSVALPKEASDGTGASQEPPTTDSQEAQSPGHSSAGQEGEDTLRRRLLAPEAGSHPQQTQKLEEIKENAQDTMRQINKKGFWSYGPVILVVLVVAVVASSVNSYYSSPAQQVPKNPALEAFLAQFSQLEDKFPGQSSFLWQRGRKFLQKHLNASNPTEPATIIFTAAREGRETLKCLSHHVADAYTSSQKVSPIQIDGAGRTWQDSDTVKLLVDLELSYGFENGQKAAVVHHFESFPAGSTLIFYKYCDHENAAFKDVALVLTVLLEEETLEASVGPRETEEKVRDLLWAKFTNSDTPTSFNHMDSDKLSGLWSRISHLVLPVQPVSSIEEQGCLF
Assay [16] in a line: optical density change of DRC41 E. coli – strain DRC41, OD650, 24 h, E. coli filamentation project, primary screen (AID 1093).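 Also: MC1000 strain lacking acrAB efflux and sulA so SOS filamentation is blocked; test concentration not given here.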 The settings on record: E. coli DRC41 growth, higher = more signal, called active from +8 up or from −8 down.
Assay [17] can be described thus: probe aLefty2 binding to arrayed compounds – biochemical, biotinylated probe, 635/667 nm fluorescence, primary screen (AID 1094).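 Also: score merges spot fluorescence near 667 nm with spot signal-to-noise ratio.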 The settings on record: small-molecule microarray, higher = more signal.
Assay [18] has as its system Noggin (protein binding on small-molecule microarray). The assay is described as follows: small molecules binding Noggin protein – biochemical, 635/667 nm fluorescence, primary screen (AID 1095).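 Also: score merges 667 nm feature fluorescence with signal to noise over triplicate slides.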 The settings on record: 635 nm fluorescence, higher = more signal.
The target in assay [19] is Neurogenic locus notch homolog protein 3 (Homo sapiens) (UniProt Q9UM47). Put plainly: small molecules binding NOTCH3 protein – biochemical, 635/667 nm fluorescence, primary screen (AID 1096). The settings on record: small-molecule microarray, 635 nm fluorescence, higher = more signal.
Neurogenic locus notch homolog protein 3 (Homo sapiens), sequence (Q9UM47 whole entry, looked up): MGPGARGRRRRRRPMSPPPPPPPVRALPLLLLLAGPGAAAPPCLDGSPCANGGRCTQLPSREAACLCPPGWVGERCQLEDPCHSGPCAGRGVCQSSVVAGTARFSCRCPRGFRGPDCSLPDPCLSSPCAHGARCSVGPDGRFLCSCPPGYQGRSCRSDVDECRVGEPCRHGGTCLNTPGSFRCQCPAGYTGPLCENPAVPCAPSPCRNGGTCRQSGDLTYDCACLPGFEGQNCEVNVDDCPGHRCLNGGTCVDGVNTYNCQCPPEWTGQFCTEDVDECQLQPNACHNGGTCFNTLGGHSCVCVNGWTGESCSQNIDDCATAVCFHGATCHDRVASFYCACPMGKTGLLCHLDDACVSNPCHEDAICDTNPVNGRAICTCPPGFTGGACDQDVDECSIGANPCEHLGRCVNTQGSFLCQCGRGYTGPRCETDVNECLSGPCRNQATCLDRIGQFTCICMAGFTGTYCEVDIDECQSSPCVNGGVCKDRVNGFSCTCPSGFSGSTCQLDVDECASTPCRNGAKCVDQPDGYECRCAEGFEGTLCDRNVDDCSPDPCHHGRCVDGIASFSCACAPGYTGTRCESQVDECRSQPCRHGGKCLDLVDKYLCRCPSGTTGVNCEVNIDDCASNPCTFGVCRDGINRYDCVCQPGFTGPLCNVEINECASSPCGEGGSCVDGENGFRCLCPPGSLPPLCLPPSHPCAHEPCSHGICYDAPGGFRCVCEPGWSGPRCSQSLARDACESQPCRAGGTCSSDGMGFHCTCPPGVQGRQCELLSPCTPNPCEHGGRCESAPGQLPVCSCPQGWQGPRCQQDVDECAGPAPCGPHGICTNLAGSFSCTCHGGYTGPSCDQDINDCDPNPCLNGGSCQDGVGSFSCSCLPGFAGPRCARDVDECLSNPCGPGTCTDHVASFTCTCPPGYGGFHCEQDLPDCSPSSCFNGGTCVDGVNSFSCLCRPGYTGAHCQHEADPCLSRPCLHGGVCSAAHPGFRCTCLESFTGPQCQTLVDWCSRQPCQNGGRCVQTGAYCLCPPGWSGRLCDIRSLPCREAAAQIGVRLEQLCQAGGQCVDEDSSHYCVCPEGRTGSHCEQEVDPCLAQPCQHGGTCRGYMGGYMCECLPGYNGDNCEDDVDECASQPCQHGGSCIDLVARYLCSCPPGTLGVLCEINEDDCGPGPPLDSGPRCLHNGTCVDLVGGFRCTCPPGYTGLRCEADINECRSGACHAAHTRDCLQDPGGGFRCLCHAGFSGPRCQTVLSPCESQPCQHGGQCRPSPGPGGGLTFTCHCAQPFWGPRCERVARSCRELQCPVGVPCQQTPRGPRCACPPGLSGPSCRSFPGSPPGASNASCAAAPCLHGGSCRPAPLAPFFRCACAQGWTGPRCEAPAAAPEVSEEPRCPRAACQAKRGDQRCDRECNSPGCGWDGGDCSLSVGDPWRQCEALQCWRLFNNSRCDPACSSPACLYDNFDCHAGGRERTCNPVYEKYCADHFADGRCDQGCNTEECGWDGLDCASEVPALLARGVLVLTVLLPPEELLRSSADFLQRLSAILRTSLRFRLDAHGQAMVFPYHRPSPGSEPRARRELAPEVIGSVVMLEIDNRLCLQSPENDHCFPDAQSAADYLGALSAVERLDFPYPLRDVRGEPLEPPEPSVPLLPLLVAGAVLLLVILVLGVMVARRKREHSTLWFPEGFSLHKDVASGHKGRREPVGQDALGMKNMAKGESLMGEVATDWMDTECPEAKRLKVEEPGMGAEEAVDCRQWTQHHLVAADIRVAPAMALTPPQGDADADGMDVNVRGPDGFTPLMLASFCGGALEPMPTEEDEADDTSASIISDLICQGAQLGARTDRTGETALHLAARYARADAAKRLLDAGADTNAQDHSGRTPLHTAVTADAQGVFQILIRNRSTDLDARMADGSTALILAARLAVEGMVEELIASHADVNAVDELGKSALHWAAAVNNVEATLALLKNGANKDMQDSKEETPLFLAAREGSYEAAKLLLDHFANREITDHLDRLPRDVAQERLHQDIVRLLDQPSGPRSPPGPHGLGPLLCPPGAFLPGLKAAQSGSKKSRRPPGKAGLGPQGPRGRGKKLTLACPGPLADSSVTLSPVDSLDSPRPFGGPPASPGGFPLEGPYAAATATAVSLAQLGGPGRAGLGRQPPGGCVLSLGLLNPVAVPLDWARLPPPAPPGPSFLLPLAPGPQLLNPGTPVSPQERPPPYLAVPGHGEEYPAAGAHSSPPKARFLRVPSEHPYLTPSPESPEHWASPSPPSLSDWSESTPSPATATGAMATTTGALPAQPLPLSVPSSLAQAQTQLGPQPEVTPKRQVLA
The nature of assay [20]: probe aEGFR binding to arrayed compounds – biochemical, biotinylated probe, 635/667 nm fluorescence, primary screen (AID 1097).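 Also: probe is a biotinylated anti-EGFR antibody binding compounds printed on slides; score combines fluorescence near 667 nm and signal to noise of each spot.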 The settings on record: small-molecule microarray, higher = more signal.

As for `NC(=O)NCC#Cc1ccc2c(c1)[C@]1(C(=O)N2)[C@H](c2ccccc2OCCO)N2[C@H](c3ccccc3)[C@H](c3ccccc3)OC(=O)[C@H]2[C@@H]1C(=O)N1CCN(c2ncccn2)CC1`, the composite z-score in assay [1] was 0.533; in assay [2] it was 0.195; in assay [3], -0.0145; in assay [4], 0.499; in assay [5], 0.583; in [6] it was 1.19. The composite z-score in assay [7] was 1.07; in [9] it was 0.315; in [10] it was -0.0994; in assay [11] it was 1.54; in [15], 2.7; in assay [17], 0.276. In addition, the composite z-score in assay [18] is 1.17; in assay [19] it was 1.02; in assay [20], -0.0286. For the same compound, the z-score in assay [8] is -0.112 (inactive); in [12], 1.73 (inactive); in assay [13] it was 0.0422 (inactive); in assay [14] it was 4.25 (inactive); in [16], 2.9 (inactive).

As to `[N-]=[N+]=NCc1ccccc1[C@H]1OC(c2ccc(OCCCO)cc2)=N[C@@]1(Cc1ccccc1N=[N+]=[N-])C(=O)NCc1ccccc1`, the composite z-score in assay [1] is 0.817; in assay [2], 0.155; in assay [3] it was 0.0308; in [4], 0.622; in assay [5], 1.28; in assay [6], 0.408. Moreover, the composite z-score in [7] was 0.807; in assay [9] it was 0.939; in assay [10], 0.0595; in assay [11], 1.4; in assay [15], 2.69; in assay [17], 0.232. Besides, the composite z-score was 0.159 in assay [18], 0.867 in [19] and 0.223 in [20]. Besides, the z-score in assay [8] is -1.35 (inactive); in assay [12], 0.0182 (inactive); in assay [13], 1.98 (inactive); in [14], 11.8 (active); in [16] it was 0.0275 (inactive).

Turning to `C#CCNC(/C=C/c1ccccc1)CO` (stereo not given), the composite z-score is -0.383 in [1]; 0.329 in assay [2]; -0.0973 in assay [3]; 0.41 in [4]; 0.495 in assay [5]; -0.21 in assay [6]. The composite z-score in [7] is -0.0021; in assay [9], 0.155; in assay [10] it was -0.0237; in [11], 0.142; in [15], 0.0064; in [17], -0.0668. For the same compound, the composite z-score is 0.381 in assay [18], 0.447 in assay [19] and -0.135 in assay [20]. Also, the z-score in assay [8] is -0.156 (inactive); in [12] it was 1.11 (inactive); in assay [13], 0.64 (inactive); in assay [14] it was 1.24 (inactive); in [16], -0.852 (inactive).

`O=C1C2C=CC(C(O)C#Cc3ccccc3)N(Nc3ccccc3)C2C(=O)N1c1ccccc1` (stereo not given): the composite z-score was 0.532 in assay [1]; -0.17 in assay [2]; -0.0316 in [3]; 0.208 in assay [4]; 1.46 in assay [5]; 1.74 in assay [6]. Further, the composite z-score in assay [7] was 1.24; in assay [9], 0.246; in [10], -0.226; in assay [11], 0.398; in [15] it was 2.95; in assay [17], 0.217. The values for the composite z-score in [18], in assay [19] and in [20] were -0.418, 0.314 and -0.108, respectively. Moreover, the z-score in [8] is 0.818 (inactive); in [12], 0.132 (inactive); in [13], -0.0141 (inactive); in assay [14] it was 0.104 (inactive); in assay [16] it was -0.389 (inactive).

As to `C[C@@H]1C=CCC(=O)OC[C@H]2O[C@@H](C=C[C@@H]2O)[C@H](C)C=CCC(=O)OC[C@H]2O[C@H]1C=C[C@@H]2O`, the composite z-score in [1] is -0.663; in assay [2], 0.919; in assay [3], -0.113; in assay [4], 0.526; in assay [5], 0.16; in assay [6], -0.0241. In addition, the composite z-score is 0.567 in [7]; 0.0915 in [9]; 0.346 in assay [10]; 1.06 in [11]; -0.552 in [15]; -0.0196 in assay [17]. The results for the composite z-score in assay [18], in assay [19] and in assay [20] were 1.37, 1 and 0.0779, respectively. Besides, the z-score in [8] was -0.274 (inactive); in assay [12], -2.14 (inactive); in [13], -2.87 (inactive); in assay [14], -1.09 (inactive); in [16], 0.332 (inactive).
